Shown are actives, neighbours in structure and some others; about 19% of the full set was active somewhere.
HT1080NT lethal: qHTS for induction of synthetic lethality in tumor cells producing 2HG: qHTS for the HT-1080-NT fibrosarcoma cell line; 360,000 tested, 1.6% active; HT-1080-NT fibrosarcoma viability, CellTiter-Glo ATP luminescence, 48 h; Potency, µM (highest dose often 46.1 µM), inactives show top-dose activity, negative = less viability, actives largely listed as cytotoxic;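 note: NT is the 2HG producing partner of a matched IDH1 knockdown line; potency is the fitted concentration of half-maximal effect; 0% = DMSO-treated cells and -100% = media-only wells without cells; nearly all actives have a fitted effect of over 55% in size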
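Fibrosarcoma NT cells, 750 per well in 5% FBS RPMI, were exposed to compound for 48 hours. Viability: CellTiter-Glo luminescence.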
DT40 TDP1 no CPT: qHTS for Inhibitors of human tyrosyl-DNA phosphodiesterase 1 (TDP1): qHTS in cells in absence of CPT; DT40 Tdp1-/- hTDP1 cells, no CPT, ATP luminescence, 48 h; Potency, µM (titrated, usually from 46.2 µM), for inactives: at the highest dose activity change, negative = growth inhibition, actives largely listed as inhibitors; 420,000 tested, 15% active; note: potency is the fitted concentration of half-maximal effect; nearly all actives have a fitted effect of over 55% in size
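A cellular qHTS used chicken DT40 cells lacking endogenous Tdp1 but carrying stably transfected human TDP1. Compounds were applied without camptothecin, and cell growth kinetics were judged by ATP-dependent luminescence after ≥48 hr.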
IL-1B inflam inh: qHTS for Inhibitors of Inflammasome Signaling: IL-1-beta AlphaLISA Primary Screen; activity change, % at 57.5 µM; 360,000 tested, 4.7% active; THP-1 LPS/ATP IL-1B secretion, AlphaLISA, 16 h; active compounds read low; in the data active = activity change below about -50%; inconclusive = mostly about -30% to -49%
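Secreted IL-1B measured by AlphaLISA bead assay after 16 h compound exposure of THP-1 cells; compounds (final up to 57.5 uM) added 1 h before LPS (250 ng/mL) and ATP (1.25 mM) stimulation; lower signal means less secretion.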
HT1080 IDH1KD tx: qHTS for induction of synthetic lethality in tumor cells producing 2HG: qHTS for the HT-1080-IDH1KD cell line; HT-1080 IDH1 knockdown viability, ATP luminescence, 48 h; 360,000 tested, 2% active; Potency, µM (doses to about 46.1 µM), for the others: at the top dose activity, negative = toxicity, hits mostly cytotoxic; AID 686971, 2013;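 note: potency is the fitted concentration of half-maximal effect; 0% = DMSO wells and -100% = cell-free medium wells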
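Knockdown cells (IDH1KD HT-1080) received compounds 2 h after plating at 750 cells/well and were kept 48 h at 37 °C in 5% FBS RPMI. A CellTiter-Glo luminescence read gave % activity for curve fitting.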
TDP1 cell CPT: qHTS for Inhibitors of human tyrosyl-DNA phosphodiesterase 1 (TDP1): qHTS in cells in presence of CPT. chicken DT40 Tdp1-/-;hTDP1 cells + 20 nM CPT, ATP luminescence, 48 h. 420,000 tested, 12% active. Potency, µM (top dose mostly 46.2 µM), for the others: at the top dose activity change, negative = growth inhibition, hits mostly inhibitors. AID 686979, 2013; note: potency is the fitted concentration of half-maximal effect; nearly all actives have a fitted effect of over 55% in size
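Chicken DT40 Tdp1-/- cells complemented with human TDP1, 400 cells/well, exposed to compounds plus 20 nM camptothecin for at least 48 h at 37 C; viability read as ATP content by CellTiter-Glo luminescence.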
Starred values were filed as active, the others as inactive; u = inconclusive; x = no result given; ! = not active in a repeat; [ ] = remark or other dose. Unless noted, calls come from the whole dose curve; as a rule, active = well fitted curve in the direction sought with a large enough effect; inconclusive = small, poorly fitted or top-dose-only effect, or another doubt; inactive = no such curve, though single readings can be large; an effect the other way counts as inactive or inconclusive. Unless noted, % is set by controls: 0 for no effect and ±100 for the full control effect.

SMILES | HT1080NT lethal | DT40 TDP1 no CPT | IL-1B inflam inh | HT1080 IDH1KD tx | TDP1 cell CPT
COc1cccc(CC2(CO)CCCN(Cc3ccc(CO)o3)C2)c1 (centres undefined) | 1% | -3% | 20 | 1% | -15%
CCCCOC(=O)/C=C\C(=O)OCCCC | 4% | -19% | -2 | 0% | -26%
COc1ccc(-c2csc(N(CCCN3CCOCC3)C(=O)c3ccco3)n2)cc1 | -22% | 16µM* | u | -13% | 18µM*
O=[N+]([O-])c1cccc(-c2ccc(SCc3cccnc3)nn2)c1 | -22% | u | -80* | u | u
Cc1ccc(-n2c(-c3ccc(Br)cc3)c[n+]3c2CCc2ccc4cccnc4c2-3)cc1 | u | 0.29µM* | -105* | 4µM* | 0.29µM*
COC(=O)c1cc(=O)n(-c2ccccc2)c(=Nc2ccccc2)s1 | u | 23µM* | -58* | u | u
O=C(c1cc(C2CC2)nn1-c1ccccc1)N1CCN(S(=O)(=O)c2ccccc2)CC1 | -2% | 16µM* | -14 | -11% | u
CC(=O)c1cccc(NC(=O)C(C)OC(=O)c2ccc(S(C)(=O)=O)c([N+](=O)[O-])c2)c1 (centres undefined) | x | 3.2µM* | x | x | 2.2µM*
Cc1cc(C(=O)CSc2nnc3ccccn23)c(C)n1-c1ccccc1 | -2% | 23µM* | 5 | -3% | u
CC(=O)Nc1ccc(Nc2nnc(-c3ccc(C)c(S(=O)(=O)NCC4CCCO4)c3)c3ccccc23)cc1 (centres undefined) | -4% | 3% | -10 | -2% | -3%
CC1CCCN(C(C(=O)Nc2ccc3c(c2)OCCO3)c2ccccc2)C1 (centres undefined) | -2% | -19% | -2 | 12% | -28%
NC1=NC(=O)S/C1=C\c1ccc(F)cc1 | 23µM* | -16% | -8 | u | -6%
COc1ccc(OC)c(NC(=O)CN(c2ccc(OC)c(Cl)c2)S(C)(=O)=O)c1 | -25% | u | 1 | -5% | -23%
COc1ccc(/C=C(/C#N)c2nc(-c3ccc(-c4ccccc4)cc3)cs2)cc1OC | x | 12µM* | x | x | u
O=C(c1c(Cl)nc2sccn12)N1CCN(c2cccc(Cl)c2)CC1 | u | 2.3µM* | 4 | 3.3µM* | 2.3µM*
C=CCSc1nnc(-c2cnn(-c3ccccc3)c2-n2cccc2)n1C | 10% | -25% | -17 | 5% | -10%
O=C(CSc1nnc(CCc2ccccc2)n1-c1ccc(Cl)cc1)c1ccccc1 | 4% | 23µM* | -64* | 3% | u
CN(C)CCN1C(=O)C2C(C(=O)Nc3cc(Cl)cc(Cl)c3)C3C=CC2(O3)C1C(=O)NC1CCCCC1 (centres undefined) | -18% | -2% | -68* | -11% | 4%
COc1cccc2c1C(=O)c1c(O)c3c(c(O)c1C2=O)C[C@@](O)(C(=O)CO)C[C@@H]3O[C@H]1C[C@H](N)[C@H](O)[C@H](C)O1 | 9.2µM* | 0.021µM*! | -107* | 0.33µM* | 0.21µM*!
CC(C)C[C@@H](NC(=O)C1CCC(CNC(=O)[C@@H]2CCCN2C(=O)OC(C)(C)C)CC1)C(=O)O (some centres undefined) | 5% | -6% | 0 | 18% | 13%
O=C(N[C@@H]1c2ccccc2CC[C@@H]1OCc1ccccc1)c1ccc(-c2ccccc2)cc1 | -1% | -16% | 65 | 7% | -1%
Cc1ccc2nc(N(CCCN(C)C)C(=O)c3cc(-c4cccs4)nc4ccccc34)sc2c1 | u | u | u | u | 16µM*
Cc1cc(NC(=O)n2ncc3c(C)cccc32)ccc1Br | x | -29% | x | x | u
CNC(=O)c1cccn1-c1ccsc1C(=O)OC | 28% | 18µM* | -1 | 16% | u
COc1cccc(C2=Cc3ccc(F)cc3C(CC(C)=O)N2c2ccc(C#CC3(O)CCCCC3)cc2)c1 (centres undefined) | u | u | -18 | u | u
SMILES | HT1080NT lethal | DT40 TDP1 no CPT | IL-1B inflam inh | HT1080 IDH1KD tx | TDP1 cell CPT
CC(=O)c1ccc(NC(=O)CS(=O)(=O)c2cn(CC(=O)N3CCOCC3)c3ccccc23)cc1 | 20% | 2% | -16 | 1% | 19%
CCOC(=O)N1CCN(C(=O)CSc2nc3nc(C)cc(C)n3n2)CC1 | -3% | -8% | -2 | 1% | -7%
COc1cccc(-c2nn(-c3ccc(C)cc3)cc2C(=O)N(C)CC(=O)Nc2cccc(F)c2)c1 | -24% | u | 0 | u | 18µM*
COc1ccc(CNC(=O)CCCn2nc(C)c3c(C)n(-c4ccc(C)cc4)nc3c2=O)cc1 | 7% | 9.2µM* | 0 | 14% | u
CC(C)N1C(=O)/C(=C\c2nc3ccccc3c(=O)[nH]2)c2ccccc21 | u | 29µM* | -100* | u | u
COc1cc(/C=C2\C(C)=C(C#N)c3nc(N)c(C#N)c(C)c32)ccc1OCC(=O)O | 12% | u | 0 | 0% | 23µM*
CCOc1ccc(-c2nc(N)ncc2Oc2ccc(OC)cc2)c(O)c1 | 23µM* | 2% | -87* | u | -5%
N#Cc1cccc(-c2nc(NCc3cccnc3)c3ccccc3n2)c1 | x | -29% | x | x | 2%
O=C(Nc1cccc(S(=O)(=O)NCc2ccco2)c1)c1cc(-c2ccccc2)nc2ccccc12 | -44% | 23µM* | -88* | u | u
Cc1cc(Br)ccc1NC(=O)COC(=O)c1ccccc1OCC(=O)N(C)C | x | -11% | x | x | 7%
COc1ncc2nc(-c3cc(F)cc(F)c3)c(=O)n(CCc3ccccc3)c2n1 | x | -4% | x | x | 1%
O=C(CC1SC(=Nc2ccc(OC(F)F)cc2)N(CCN2CCOCC2)C1=O)Nc1ccccc1 (centres undefined) | 18% | u | -12 | -24% | 16µM*
O=C(C[C@H]1C/C=C\C[C@H](Cc2ccc(F)cc2)C(=O)O[C@@H](c2ccccc2)CNC1=O)N[C@H](CO)Cc1ccccc1 | -20% | 10µM* | -8 | -4% | u
Clc1ccc(CSC2=NCCCN2)cc1Cl | u | -26% | u | u | u
Cc1ccc(N(CC(=O)NC2CCCC2)C(=O)CNC(=O)c2cccs2)cc1C | -3% | -23% | -12 | -2% | -12%
Cc1noc(C)c1NC(=O)Nc1cccc2c1O[C@H](CN(C)C(=O)NC1CCCCC1)[C@@H](C)CN([C@H](C)CO)C2=O | 6% | 10% | -2 | 6% | -1%
Cc1ccc(NC(=O)/C(=C\c2cccc([N+](=O)[O-])c2)NC(=O)c2cccs2)cc1 | 3% | -25% | -1 | -2% | -20%
COc1ccc(-c2csc(=Nc3ccccc3)n2CCO)cc1 | -22% | u | -24 | -23% | u

Assay outcomes: PubChem BioAssay, National Center for Advancing Translational Sciences (NCATS)
